# Measurements taken from PubChem BioAssay (EPA / NIEHS).
# Inconclusive results are not listed. Calls of active or inactive are those of the source. The calls were made as follows: active = hit-call score of the fitted dose curve at least 0.9, where 1 is the maximum; inconclusive = response in the unintended direction; inactive = score below 0.9.
# Biological target: human Peroxisome Proliferator-activated Receptor alpha (PPARa), PPARA (gene 5465) (UniProt Q07869)
# Assay: ATG_PPARa_TRANS: Attagene TRANS-FACTORIAL HepG2 Assay for human Peroxisome Proliferator-activated Receptor alpha (PPARa) (AID 2283001)
# Experimental: ATG_TRANS is a cell-based, multiplexed-readout assay that uses HepG2, a human liver cell line, with measurements taken at 24 hours after chemical dosing in a 24-well plate.ATG_PPARa_TRANS is one of 30 assay component(s) measured or calculated from the ATG_TRANS assay. It is designed to make measurements of mRNA induction, a form of inducible reporter, as detected with fluorescence intensity signals by Reverse transcription polymerase chain reaction (RT-PCR) and Capillary electrophoresis technology.Data from the assay component ATG_PPARa_TRANS was analyzed into 1 assay endpoint. This assay endpoint, ATG_PPARa_TRANS, was analyzed in the positive analysis fitting direction relative to DMSO as the negative control and baseline of activity. Using a type of inducible reporter, measures of mRNA for gain-of-signal activity can be used to understand the reporter gene at the transcription factor-level as they relate to the gene PPARA. Furthermore, this assay endpoint can be referred to as a primary readout, because this assay has produced multiple assay endpoints where this one serves a reporter gene function. To generalize the intended target to other relatable targets, this assay endpoint is annotated to the nuclear receptor intended target family, where the subfamily is non-steroidal.
# Human liver HepG2 cells are transiently transfected with multiple reporter transcription units (MRTUs) in 6-well plates using FuGene 6 reagent (Roche; 3 ml FuGene/1 mg DNA). The MRTU constructs are regulated by a cis-regulating element (promoter). […] A major difference between the CIS and TRANS system is that in CIS activities of endogenous TFs are measured, whereas the TRANS assay evaluates changes in activities of exogenous, chimeric NR-Gal4 proteins. […] At the end of 24 hour incubation, total RNA was isolated using TriZol reagent (Invitrogen). The isolated RNA is then reverse-transcribed using oligo(dT) primer and Mo-MLV reverse transcriptase (Invitrogen) with DNAse I (Ambion) treatment for 30 min. The one-tenth of the produced cDNA was amplified by PCR using Taq DNA polymerase (Invitrogen) and two reporter sequence-specific primers. The PCR products were fluorescently labeled by primer extension with 6-arboxyfluorescein (6-FAM) 5'-labeled reporter sequence-specific primer (2 min at 95 C, 20 s at 68 C and 10 min at 72 C) and these products were digested with 5U of HpaI (New England Biolabs) for 2h at 37 C. The fragments were purified using Qiaquick PCR columns (Qiagen), analyzed on an ABI 3130xL genetic analyzer (Applied Biosystems) with peak positions identified by using a set of X-rhodamine (ROX)-labeled MapMarker1000 molecular weight standards (BioVentures). The raw capillary electrophoresis data was processed using Attagraph software (Attagene).
# human Peroxisome Proliferator-activated Receptor alpha (PPARa), PPARA (gene 5465), sequence (Q07869 whole entry, looked up): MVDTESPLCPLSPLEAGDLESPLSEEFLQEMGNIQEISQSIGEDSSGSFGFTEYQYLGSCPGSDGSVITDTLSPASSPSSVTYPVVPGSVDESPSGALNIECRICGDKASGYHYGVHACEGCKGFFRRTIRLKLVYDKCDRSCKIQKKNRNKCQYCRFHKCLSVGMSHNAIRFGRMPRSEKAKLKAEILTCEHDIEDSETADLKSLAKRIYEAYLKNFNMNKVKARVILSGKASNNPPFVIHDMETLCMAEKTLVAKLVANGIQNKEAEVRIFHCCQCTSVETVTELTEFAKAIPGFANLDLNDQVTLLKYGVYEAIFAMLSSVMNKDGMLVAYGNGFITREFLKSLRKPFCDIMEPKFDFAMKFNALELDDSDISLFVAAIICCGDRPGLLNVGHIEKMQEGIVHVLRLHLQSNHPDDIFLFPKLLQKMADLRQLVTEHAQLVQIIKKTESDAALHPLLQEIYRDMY
row,Structure (SMILES),outcome
1,COc1ccc(C(=CC(=O)N2CCOCC2)c2ccc(Cl)cc2)cc1OC,inactive
2,O=c1ccc(=O)[nH][nH]1,inactive
3,Cc1ccn2nc(S(=O)(=O)Nc3c(F)cccc3F)nc2n1,inactive
4,Nc1nc(N)nc(NC2CC2)n1,inactive
5,CCOP(=S)(OCC)SCCSCC,inactive
6,CCCSP(=O)(OCC)Oc1ccc(Br)cc1Cl (stereo not given),inactive
7,N#CSCSC#N,inactive
8,C=C(C)[C@H]1Cc2c(ccc3c2O[C@@H]2COc4cc(OC)c(OC)cc4[C@@H]2C3=O)O1,inactive
9,CN(C)[C@@H]1C(=O)C(C(N)=O)=C(O)[C@@]2(O)C(=O)C3=C(O)c4c(O)cccc4[C@@](C)(O)[C@H]3[C@H](O)[C@@H]12,inactive
10,CCOC(=O)CC(SP(=O)(OC)OC)C(=O)OCC (stereo not given),inactive
11,CNC(=O)Oc1cccc2c1OC(C)(C)O2,inactive
12,CCCCSP(=O)(SCCCC)SCCCC,inactive
13,CC(C1CC1)C(O)(Cn1cncn1)c1ccc(Cl)cc1 (stereo not given),inactive
14,COP(=O)(OC)SCn1c(=O)oc2cc(Cl)cnc21,inactive
15,CSc1nc(NC(C)C)nc(NC(C)C)n1,inactive
16,CC1=NNC(=O)N(/N=C/c2cccnc2)C1,inactive
17,CC(C)N(C(=O)SCC(Cl)=C(Cl)Cl)C(C)C,inactive
18,CCCOCC(=Nc1ccc(Cl)cc1C(F)(F)F)n1ccnc1,inactive
19,CCOC(=O)COc1cc(-c2nn(C)c(OC(F)F)c2Cl)c(F)cc1Cl,inactive
20,CCCCOC(=O)c1ccccc1C(=O)O,inactive

row,Structure (SMILES),outcome
1,Cc1cc(C2CC2)nc(Nc2ccccc2)n1,inactive
2,CNC(=O)ON=C(SC)C(=O)N(C)C,inactive
3,CN1COCN(Cc2cnc(Cl)s2)C1=N[N+](=O)[O-],inactive
4,CN(C)NC(=O)CCC(=O)O,inactive
5,CCNc1nc(Cl)nc(NC(C)(C)C#N)n1,inactive
6,CC(C)=CC1C(C(=O)OCN2C(=O)C3=C(CCCC3)C2=O)C1(C)C (stereo not given),inactive
7,CNC(=O)ON=C(C)SC,inactive
8,COP(=O)(OC)C(O)C(Cl)(Cl)Cl (stereo not given),inactive
9,O=[N+]([O-])c1cc(C(F)(F)F)c(Cl)c([N+](=O)[O-])c1Nc1ncc(C(F)(F)F)cc1Cl,inactive
10,CCC(=O)Nc1ccc(Cl)c(Cl)c1,inactive
11,CN(C)C(=O)Nc1cccc(C(F)(F)F)c1,inactive
12,CON=C(C(=O)OC)c1ccccc1CON=C(C)c1cccc(C(F)(F)F)c1,inactive
13,COc1cc(OC)nc(Sc2cccc(Cl)c2C(=O)O)n1,inactive
14,C[Si](Cn1cncn1)(c1ccc(F)cc1)c1ccc(F)cc1,inactive
15,C#CCC1=C(C)C(OC(=O)C2C(C=C(C)C)C2(C)C)CC1=O (stereo not given),inactive
16,O=C(O)c1cc(Oc2ccc(C(F)(F)F)cc2Cl)ccc1[N+](=O)[O-],inactive
17,Cc1nn(-c2cc(NS(C)(=O)=O)c(Cl)cc2Cl)c(=O)n1C(F)F,inactive
18,CCCCN(CC)c1c([N+](=O)[O-])cc(C(F)(F)F)cc1[N+](=O)[O-],inactive
19,CC(=NC#N)N(C)Cc1ccc(Cl)nc1,inactive
20,CCOP(=S)(OCC)Oc1ccc2c(C)c(Cl)c(=O)oc2c1,inactive
